Holding throughout (assay): DAPPL (digital affinity profiling via proximity ligation, sequencing); 10 mM Tris-HCl pH 7.5, 50 mM NaCl, 1 mM DTT, 4% glycerol, room temperature, 30 min; GST-TFs on glutathione beads, 16-mer random dsDNA library, 0.1% formaldehyde crosslink after washing; high values mean tight binding
Common to all, as to settings: protein: recombinant; tags: N-terminal GST; dsDNA, one strand shown

One experiment addresses T1, SPIC (Homo sapiens, UniProt Q8N5J4 1-248).
T1 sequence: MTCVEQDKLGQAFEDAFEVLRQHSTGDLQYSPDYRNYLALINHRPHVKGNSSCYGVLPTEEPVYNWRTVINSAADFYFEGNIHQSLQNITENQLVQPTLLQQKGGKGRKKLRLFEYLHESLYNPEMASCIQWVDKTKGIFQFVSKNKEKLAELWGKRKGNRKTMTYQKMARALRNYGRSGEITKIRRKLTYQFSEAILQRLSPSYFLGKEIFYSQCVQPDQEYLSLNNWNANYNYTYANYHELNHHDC
Summed up: (§1)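 Binding signal is given per hexamer as its read frequency for a factor divided by its frequency in the tag-only sample. GST-fused human transcription factors were expressed in yeast, captured on glutathione beads, barcoded with DNA and pooled with that sample, then incubated with 200 nmole of a 16-mer random double-stranded DNA library in Tris/NaCl/DTT/glycerol buffer for 30 min at room temperature. The pools were then washed, crosslinked, proximity-ligated, amplified by PCR and sequenced on an Illumina NextSeq500.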

For a further experiment, the target named is T2, ELK1 (Homo sapiens, UniProt P19419 1-428).
T2 sequence: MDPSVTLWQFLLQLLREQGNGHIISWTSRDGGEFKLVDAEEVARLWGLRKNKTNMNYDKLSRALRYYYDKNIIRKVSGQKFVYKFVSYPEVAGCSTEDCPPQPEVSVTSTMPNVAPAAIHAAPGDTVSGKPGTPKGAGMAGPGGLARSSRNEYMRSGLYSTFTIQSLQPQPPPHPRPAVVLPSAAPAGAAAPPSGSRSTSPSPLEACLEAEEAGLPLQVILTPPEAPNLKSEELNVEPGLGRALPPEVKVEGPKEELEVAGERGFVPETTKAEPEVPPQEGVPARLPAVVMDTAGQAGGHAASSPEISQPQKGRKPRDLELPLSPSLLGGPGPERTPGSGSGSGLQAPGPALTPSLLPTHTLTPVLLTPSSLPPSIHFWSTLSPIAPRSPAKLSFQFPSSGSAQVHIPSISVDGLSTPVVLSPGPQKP
Put shortly: as §1

Another experiment has as its target SPI1 (Homo sapiens, UniProt P17947 1-270). Put shortly: as §1
Another experiment has as its target T3, ELK3 (Homo sapiens, UniProt P41970 1-407).
T3 sequence: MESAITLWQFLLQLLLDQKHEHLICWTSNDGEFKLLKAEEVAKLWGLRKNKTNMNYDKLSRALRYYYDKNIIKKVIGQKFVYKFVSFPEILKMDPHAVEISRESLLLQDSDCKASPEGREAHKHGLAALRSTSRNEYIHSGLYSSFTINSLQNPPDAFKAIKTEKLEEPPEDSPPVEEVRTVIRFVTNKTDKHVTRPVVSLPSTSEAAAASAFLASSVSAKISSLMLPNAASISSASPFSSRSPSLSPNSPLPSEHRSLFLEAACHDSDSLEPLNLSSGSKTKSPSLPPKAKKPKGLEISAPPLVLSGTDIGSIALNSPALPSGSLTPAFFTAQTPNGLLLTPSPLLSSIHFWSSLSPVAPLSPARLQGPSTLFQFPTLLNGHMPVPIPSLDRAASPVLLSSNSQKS
Summed up:
as §1

For a further experiment, the target named is ELF4 (Homo sapiens, UniProt Q99607 1-663). Summed up:
as §1

In the next experiment the target is T4, ELF3 (Homo sapiens, UniProt P78545 1-371).
T4 sequence: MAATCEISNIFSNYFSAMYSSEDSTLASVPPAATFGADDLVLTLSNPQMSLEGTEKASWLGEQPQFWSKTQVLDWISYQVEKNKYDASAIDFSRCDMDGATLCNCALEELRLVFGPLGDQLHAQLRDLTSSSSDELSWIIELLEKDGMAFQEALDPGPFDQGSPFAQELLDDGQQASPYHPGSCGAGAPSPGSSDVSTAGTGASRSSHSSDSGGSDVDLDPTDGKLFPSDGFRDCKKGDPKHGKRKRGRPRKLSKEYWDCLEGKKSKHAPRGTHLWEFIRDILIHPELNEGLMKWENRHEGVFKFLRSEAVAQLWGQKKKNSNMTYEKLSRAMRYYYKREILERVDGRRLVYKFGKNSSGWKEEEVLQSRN
Put shortly: as §1

In another experiment the target is ELF1 (Homo sapiens, UniProt P32519 1-619). Summed up: as §1
ELF1, sequence (P32519 whole entry): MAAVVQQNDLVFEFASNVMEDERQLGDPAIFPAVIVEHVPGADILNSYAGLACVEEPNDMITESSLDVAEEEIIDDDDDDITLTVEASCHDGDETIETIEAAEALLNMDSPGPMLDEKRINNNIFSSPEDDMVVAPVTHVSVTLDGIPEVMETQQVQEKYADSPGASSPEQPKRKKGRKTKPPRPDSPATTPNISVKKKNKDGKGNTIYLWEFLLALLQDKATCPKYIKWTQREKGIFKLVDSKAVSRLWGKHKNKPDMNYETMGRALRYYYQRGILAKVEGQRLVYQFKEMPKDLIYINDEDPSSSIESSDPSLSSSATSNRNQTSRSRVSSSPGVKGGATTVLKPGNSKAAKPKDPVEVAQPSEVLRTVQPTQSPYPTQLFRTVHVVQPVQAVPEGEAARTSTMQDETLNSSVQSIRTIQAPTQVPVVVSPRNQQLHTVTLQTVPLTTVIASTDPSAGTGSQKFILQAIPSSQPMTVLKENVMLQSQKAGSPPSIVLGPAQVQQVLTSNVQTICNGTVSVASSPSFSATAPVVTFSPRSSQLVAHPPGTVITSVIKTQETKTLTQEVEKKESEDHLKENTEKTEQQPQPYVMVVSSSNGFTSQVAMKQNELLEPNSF
The target in another experiment is T5, EHF (Homo sapiens, UniProt Q9NZC4 1-300).
T5 sequence: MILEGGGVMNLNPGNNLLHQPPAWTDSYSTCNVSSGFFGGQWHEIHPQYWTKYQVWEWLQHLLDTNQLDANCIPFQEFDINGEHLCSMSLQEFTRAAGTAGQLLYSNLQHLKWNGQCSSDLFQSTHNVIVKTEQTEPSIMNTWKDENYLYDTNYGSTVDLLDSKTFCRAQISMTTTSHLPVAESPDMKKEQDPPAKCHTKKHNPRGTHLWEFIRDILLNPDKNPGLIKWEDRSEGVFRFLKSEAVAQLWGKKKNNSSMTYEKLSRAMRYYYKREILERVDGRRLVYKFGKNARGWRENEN
Put shortly: as §1

The target in a further experiment is T6, ELK4 (Homo sapiens, UniProt P28324-2 1-405).
T6 sequence: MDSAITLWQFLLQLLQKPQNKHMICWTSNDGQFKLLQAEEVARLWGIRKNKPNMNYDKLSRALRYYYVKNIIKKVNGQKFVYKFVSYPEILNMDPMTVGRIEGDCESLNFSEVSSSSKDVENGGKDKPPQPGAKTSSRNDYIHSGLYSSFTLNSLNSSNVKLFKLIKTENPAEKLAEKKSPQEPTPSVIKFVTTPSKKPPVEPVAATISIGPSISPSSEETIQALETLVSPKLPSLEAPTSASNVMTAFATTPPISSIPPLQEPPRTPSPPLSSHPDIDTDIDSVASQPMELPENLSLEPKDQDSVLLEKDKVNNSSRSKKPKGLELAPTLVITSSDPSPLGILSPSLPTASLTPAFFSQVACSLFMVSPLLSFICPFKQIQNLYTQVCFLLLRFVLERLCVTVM
Summed up: as §1

For another experiment, the target named is T7, ETV2 (Homo sapiens, UniProt O00321 1-342).
T7 sequence: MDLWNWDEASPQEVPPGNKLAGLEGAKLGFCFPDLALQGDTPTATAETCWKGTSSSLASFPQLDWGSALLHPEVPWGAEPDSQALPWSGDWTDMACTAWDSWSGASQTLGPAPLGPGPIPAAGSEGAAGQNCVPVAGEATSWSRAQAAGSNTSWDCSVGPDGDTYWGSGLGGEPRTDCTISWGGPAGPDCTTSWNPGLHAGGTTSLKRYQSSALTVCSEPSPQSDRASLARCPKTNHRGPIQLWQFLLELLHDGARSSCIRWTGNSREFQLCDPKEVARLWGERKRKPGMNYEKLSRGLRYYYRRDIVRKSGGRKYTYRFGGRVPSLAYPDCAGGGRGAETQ
Summed up:
as §1

The target in another experiment is ETV1 (Homo sapiens, UniProt P50549 1-477). Summed up: as §1
ETV1, sequence (P50549 whole entry): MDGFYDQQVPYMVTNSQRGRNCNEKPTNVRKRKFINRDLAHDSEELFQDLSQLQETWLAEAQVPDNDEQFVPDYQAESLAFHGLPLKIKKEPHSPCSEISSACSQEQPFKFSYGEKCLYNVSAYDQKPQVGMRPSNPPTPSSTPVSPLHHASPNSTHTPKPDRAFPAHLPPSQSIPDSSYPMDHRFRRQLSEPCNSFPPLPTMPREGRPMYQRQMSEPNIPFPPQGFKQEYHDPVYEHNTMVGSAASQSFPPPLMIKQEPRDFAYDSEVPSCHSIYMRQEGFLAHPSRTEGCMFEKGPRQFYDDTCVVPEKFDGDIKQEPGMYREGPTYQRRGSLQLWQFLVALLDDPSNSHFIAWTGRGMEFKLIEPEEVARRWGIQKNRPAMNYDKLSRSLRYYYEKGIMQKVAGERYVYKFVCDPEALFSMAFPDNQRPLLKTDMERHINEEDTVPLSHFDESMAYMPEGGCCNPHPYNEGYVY
The target of the next experiment is T8, ERF (Homo sapiens, UniProt P50548 1-548).
T8 sequence: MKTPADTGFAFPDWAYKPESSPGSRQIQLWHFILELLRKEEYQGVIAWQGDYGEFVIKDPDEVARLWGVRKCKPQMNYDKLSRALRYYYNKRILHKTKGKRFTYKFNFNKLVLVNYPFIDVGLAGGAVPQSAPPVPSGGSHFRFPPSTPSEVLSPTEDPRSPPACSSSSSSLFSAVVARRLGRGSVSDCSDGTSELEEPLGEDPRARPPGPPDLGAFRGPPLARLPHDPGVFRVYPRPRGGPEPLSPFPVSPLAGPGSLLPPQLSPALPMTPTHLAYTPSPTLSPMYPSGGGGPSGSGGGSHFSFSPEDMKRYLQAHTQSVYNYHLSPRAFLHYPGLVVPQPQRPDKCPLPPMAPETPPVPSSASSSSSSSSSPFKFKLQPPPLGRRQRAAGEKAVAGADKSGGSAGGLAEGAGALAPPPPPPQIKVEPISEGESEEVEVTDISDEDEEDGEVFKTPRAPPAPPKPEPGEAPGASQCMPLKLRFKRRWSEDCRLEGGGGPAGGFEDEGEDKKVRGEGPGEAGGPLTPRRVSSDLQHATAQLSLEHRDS
Put shortly: as §1

The target in a further experiment is T9, SPDEF (Homo sapiens, UniProt O95238 1-335).
T9 sequence: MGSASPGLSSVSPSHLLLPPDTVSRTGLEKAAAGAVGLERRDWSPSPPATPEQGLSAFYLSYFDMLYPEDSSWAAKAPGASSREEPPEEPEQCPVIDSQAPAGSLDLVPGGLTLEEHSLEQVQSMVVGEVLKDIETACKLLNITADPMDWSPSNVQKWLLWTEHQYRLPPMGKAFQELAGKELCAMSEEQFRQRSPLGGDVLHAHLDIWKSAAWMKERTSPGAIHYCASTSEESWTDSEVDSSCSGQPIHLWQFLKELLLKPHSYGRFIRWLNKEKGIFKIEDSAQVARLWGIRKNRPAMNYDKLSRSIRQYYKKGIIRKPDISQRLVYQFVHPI
Put shortly:
as §1

The next experiment addresses T10, ELF5 (Homo sapiens, UniProt Q9UKW6-2 1-255).
T10 sequence: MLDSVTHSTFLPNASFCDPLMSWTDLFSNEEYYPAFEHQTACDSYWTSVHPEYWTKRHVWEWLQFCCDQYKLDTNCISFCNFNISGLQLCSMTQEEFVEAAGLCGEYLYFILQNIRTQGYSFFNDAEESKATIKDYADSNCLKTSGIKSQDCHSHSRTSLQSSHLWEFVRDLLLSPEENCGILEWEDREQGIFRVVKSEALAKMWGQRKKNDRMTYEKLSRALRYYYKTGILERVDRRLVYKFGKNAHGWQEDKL
Put shortly: as §1

Experimental findings from PMC7862700, “An all-to-all approach to the identification of sequence-specific readers for epigenetic DNA modifications on cytosine” are described below.

ELF4, sequence (Q99607 whole entry): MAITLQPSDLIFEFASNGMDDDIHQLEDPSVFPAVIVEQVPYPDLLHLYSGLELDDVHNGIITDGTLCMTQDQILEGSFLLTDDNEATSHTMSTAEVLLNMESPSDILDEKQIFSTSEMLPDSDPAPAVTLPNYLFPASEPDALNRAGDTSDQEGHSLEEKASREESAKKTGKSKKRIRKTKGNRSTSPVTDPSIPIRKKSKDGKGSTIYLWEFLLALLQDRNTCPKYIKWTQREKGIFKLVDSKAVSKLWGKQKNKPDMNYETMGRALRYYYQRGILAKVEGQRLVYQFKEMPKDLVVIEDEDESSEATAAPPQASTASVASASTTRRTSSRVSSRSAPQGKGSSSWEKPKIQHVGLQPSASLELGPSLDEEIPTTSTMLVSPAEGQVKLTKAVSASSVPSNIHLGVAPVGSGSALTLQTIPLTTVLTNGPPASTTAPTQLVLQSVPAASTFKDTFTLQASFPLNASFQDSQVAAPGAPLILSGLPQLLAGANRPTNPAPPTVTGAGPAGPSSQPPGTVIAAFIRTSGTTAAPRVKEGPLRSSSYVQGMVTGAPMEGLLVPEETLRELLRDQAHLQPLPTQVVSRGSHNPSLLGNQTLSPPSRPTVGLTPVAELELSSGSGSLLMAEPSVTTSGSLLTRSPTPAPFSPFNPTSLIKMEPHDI

Consider CTGTGG, for which the binding signal with SPIC is 1.1 fold enrichment (6-mer frequency, TF over GST control).

For the sequence ACATGA, the binding signal was 1.01 fold enrichment (6-mer frequency, TF over GST control) with ELK1; 1.01 fold enrichment (6-mer frequency, TF over GST control) in the experiment with SPI1; 1.07 fold enrichment (6-mer frequency, TF over GST control) with ELK3; 1.02 fold enrichment (6-mer frequency, TF over GST control) with SPIC; 1.04 fold enrichment (6-mer frequency, TF over GST control) with ELF4; 1.03 fold enrichment (6-mer frequency, TF over GST control) in the experiment with ELF3.

With ATCACG, the binding signal with ELK1 was 1.04 fold enrichment (6-mer frequency, TF over GST control); in the experiment with ELF1 it was 1.03 fold enrichment (6-mer frequency, TF over GST control); with EHF it was 1.08 fold enrichment (6-mer frequency, TF over GST control); with SPIC it was 1.04 fold enrichment (6-mer frequency, TF over GST control); with ELK4, 1 fold enrichment (6-mer frequency, TF over GST control); in the experiment with ETV2, 1.07 fold enrichment (6-mer frequency, TF over GST control). Besides, the binding signal in the experiment with ELF3 was 1.01 fold enrichment (6-mer frequency, TF over GST control); in the experiment with ETV1, 1.02 fold enrichment (6-mer frequency, TF over GST control); with ERF, 1.07 fold enrichment (6-mer frequency, TF over GST control); in the experiment with SPDEF, 1.07 fold enrichment (6-mer frequency, TF over GST control); in the experiment with ELF5, 1.02 fold enrichment (6-mer frequency, TF over GST control).

Take GTTGTC: the binding signal in the experiment with SPIC was 1.1 fold enrichment (6-mer frequency, TF over GST control); in the experiment with ELK4, 1.02 fold enrichment (6-mer frequency, TF over GST control).
